Compound activity as filed in PubChem BioAssay.
tim10-1 inh: tim10-1 yeast growth inhibition. S. cerevisiae tim10-1 ts strain growth, BacTiter-Glo, 24 h. inhibition, % at 20 µM. 330,000 compounds, 2.2% hits. AID 463190;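 active means inhibition of at least 40%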;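 further: mutant grown at 25 °C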
PfHsp90 yeast 2: growth inhibition of yeast expressing Plasmodium Hsp90 | S. cerevisiae expressing PfHsp90, BacTiter-Glo ATP, 48 h; yeast lacking PDR1 and PDR3 efflux regulators | inhibition, % at 9.4 µM | 310,000 compounds, 0.32% hits;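 active means every replicate shows inhibition above about 80%, whatever the replicate mean, limit read from the data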
SKKanGAS inh: inhibitors of SKKanGAS S. pyogenes growth in kanamycin (SK-promoter or general growth effect); BacTiter-Glo, 6 h; inhibition, % at 7.5 µM; 300,000 compounds, 1.3% hits;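 active means mean replicate score, as percent of positive control median, at least 50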;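 further: strain carries kanamycin resistance gene driven by streptokinase promoter and grows in 40 µg/ml kanamycin; loss of luminescence reflects streptokinase promoter inhibition or plain growth inhibition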
TIM10 inh: growth inhibitors of TIM10 yeast strain; S. cerevisiae TIM10 strain growth, BacTiter-Glo luminescence, 24 h; inhibition, % at 10 µM; 330,000 compounds, 1.4% hits;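 active means inhibition of 40% or more at the single tested concentration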;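 further: wild-type TIM10 isogenic control strain grown at permissive 25 °C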
NALP3 yeast inh: blocks the NALP3 inflammasome reconstituted in yeast. Yeast reconstituted NLRP3/ASC/caspase-1, beta-gal luminescence, 24 h. inhibition, % at 10 µM. 330,000 compounds, 0.39% hits;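 active means inhibition of 50% or more; inactive means inhibition below 50%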
tim23-1 inh: inhibits growth of tim23-1 mutant yeast; S. cerevisiae tim23-1 growth, BacTiter-Glo luminescence, 24 h; inhibition, % at 20 µM; 330,000 compounds, 1.3% hits;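 active means growth inhibition of the mutant yeast at or above 50%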;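 further: temperature-sensitive mutant grown at 25 °C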
tim10-1 confirm: tim10-1 yeast growth inhibition, confirmed | shares compounds with tim10-1 inh | S. cerevisiae tim10-1 ts strain growth, BacTiter-Glo, 24 h | inhibition, % at 20 µM | 7,400 compounds, 56% hits | AID 463213;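 active means inhibition of yeast growth at or above a set limit in either of two repeat tests at 20 µM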;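 further: tim10-1 mutant grown at permissive 25 °C to find synthetic lethal compounds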
tim10 confirm: confirmation of TIM10 yeast growth inhibitors; shares compounds with TIM10 inh; S. cerevisiae tim10 strain growth, BacTiter-Glo luminescence, 24 h; inhibition, % at 10 µM; 4,600 compounds, 63% hits; AID 463215;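 active means inhibition of yeast growth at or above a set limit in either of two replicates at 10 µM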; further: this counterscreen used the strain with wild-type TIM10
tim23-1 confirm: tim23-1 yeast growth inhibition, confirmed; shares compounds with tim23-1 inh; S. cerevisiae tim23-1 growth, BacTiter-Glo luminescence, 24 h; inhibition, % at 20 µM; 4,400 compounds, 83% hits; AID 463218;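 active means inhibition above about 39% in either of two replicate wells at 20 µM, limit read from the data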;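 further: temperature-sensitive tim23-1 mutant grown at 25 °C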
Numbers stand for hits; i = inactive; nt = no result given. Only some compounds are listed: those with a hit (about 4.5% of all), similar ones and a draw of the others.

SMILES | tim10-1 inh | PfHsp90 yeast 2 | SKKanGAS inh | TIM10 inh | NALP3 yeast inh | tim23-1 inh | tim10-1 confirm | tim10 confirm | tim23-1 confirm
CCCCNC(=S)NC(=O)c1ccc(Cl)cc1Cl | 49 | nt | i | i | i | 54 | 37 | nt | 53
O=C1CC(c2ccc3ccccc3c2)NN1 (centres undefined) | i | i | nt | i | i | i | nt | nt | nt
O=C(Nc1ccc2oc(-c3ccncc3)nc2c1)c1ccc([N+](=O)[O-])o1 | 45 | i | i | 53 | i | 69 | 68 | 75 | 79
O=C(CN1C(=O)NC2(CCCC2)C1=O)Nc1ccc(F)c([N+](=O)[O-])c1 | i | i | i | i | i | i | nt | nt | nt
O=C(NC(=S)NNC(=O)c1ccccc1[N+](=O)[O-])c1ccccc1 | 41 | i | i | 51 | i | 50 | 52 | 56 | 53
CC(C)(Oc1ccc(Cl)cc1)C(=O)NCCN1C(=O)S/C(=C/c2cccnc2)C1=O | 48 | i | i | 51 | i | 53 | 44 | i | 48
CCOC(=O)c1cccc(C2=CC(=O)C[C@H](c3ccc(OC)cc3)C2)c1 | i | i | nt | i | i | i | nt | nt | nt
CC1(C)CC[C@]2(C(=O)O)CC[C@]3(C)C(=CC[C@@H]4[C@@]5(C)CC[C@H](O)C(C)(C)[C@@H]5CC[C@]43C)[C@@H]2C1 | i | i | nt | i | i | i | nt | nt | nt
O=C(NC1=NCCS1)c1cc(-c2ccc(F)cc2)nc2ccccc12 | 50 | i | i | 51 | i | 59 | 51 | i | 60
O=C(Nc1ccc(Br)c(C(F)(F)F)c1)c1ccccc1 | 58 | i | i | 68 | i | 73 | 50 | i | 78
Cc1[nH]n(C(N)=S)c(=O)c1N=Nc1ccc([N+](=O)[O-])cc1Cl | 45 | i | i | i | i | 58 | 52 | nt | 67
Cc1cccc(Nc2nc(-c3ccc(O)cc3O)cs2)n1 | 43 | i | i | i | i | 87 | 38 | nt | 72
CCC1CSC(Nc2ccc(C(=O)/C=C/c3ccc(Br)cc3)cc2)=N1 (centres undefined) | 45 | i | i | 50 | i | 54 | 51 | 48 | 55
Cc1ccc(S(=O)(=O)N2CCOCC2)cc1C(=O)OCC(=O)N(Cc1ccccc1)C(C)C | i | i | nt | i | i | i | nt | nt | nt
O=C(c1cccc(Br)c1)c1conc1C(=O)c1ccco1 | 48 | i | i | 43 | i | 54 | 44 | 38 | 59
O=C(Nc1ccccc1Cl)N1CCCN(c2nc(-c3ccccc3)ns2)CC1 | 43 | i | i | 46 | i | 55 | i | 33 | 45
Cc1ccc(Cl)cc1NC1=C/C(=N\S(=O)(=O)c2cccs2)c2ccccc2C1=O | 71 | i | 95 | 74 | i | 52 | 66 | 69 | 65
C#CCOCCOCCOCCNc1nc(N2CCN(C(=O)CCCCCCCCCCNC(=O)[C@H](CCCCN)n3cc(C)nn3)CC2)nc(N2CCN(C(=O)CCCCCCCCCCNC(=O)[C@H](CCCN=C(N)N)n3cc(C[C@@H](C)CC)nn3)CC2)n1 | 40 | nt | nt | i | i | 50 | i | nt | 64
O=c1[nH]c(-c2ccccc2)nc(-c2ccccc2)c1Cl | i | i | i | i | i | i | nt | nt | nt
Nc1nc(SCC(=O)Nc2ccc(C(F)(F)F)cc2)[nH]c(=O)c1NC(=O)c1ccc(F)c(F)c1 | i | i | i | i | i | i | nt | nt | nt
COc1ccc(NC(=O)CN(C)CC(=O)NCCc2ccc(F)cc2)cc1 | i | i | nt | i | i | i | nt | nt | nt
COC(=O)c1cc(-c2ccc(NC(C)=O)cc2)nc2ccccc12 | 50 | i | i | i | i | 53 | 38 | nt | 57
Nc1nc(N)c2cc(Sc3ccc4ccccc4c3)ccc2n1 | 89 | nt | 109 | i | i | 59 | 84 | nt | 68
CC(=O)Nc1ccnn1C1CCN(C(=O)c2cccc(C)c2C)CC1 | i | i | i | i | i | i | nt | nt | nt
Cc1cccc(NS(=O)(=O)c2ccc(-c3cnc(C4CC4)o3)cc2)c1C | 59 | i | i | i | i | 69 | 52 | nt | 52
SMILES | tim10-1 inh | PfHsp90 yeast 2 | SKKanGAS inh | TIM10 inh | NALP3 yeast inh | tim23-1 inh | tim10-1 confirm | tim10 confirm | tim23-1 confirm
Cc1ccc(-c2nc3ncccc3o2)cc1NC(=O)c1ccc([N+](=O)[O-])o1 | 74 | i | i | 83 | i | 84 | 82 | 85 | i
Cc1occc1C(=O)N/N=C/C=C/c1ccccc1 | i | i | i | i | i | i | nt | nt | nt
CN1CCN(C(c2ccc(Cl)cc2)c2cc(Cl)c3cccnc3c2O)CC1 (centres undefined) | 40 | 106 | 101 | i | i | 59 | i | nt | 71
O=C1NC(=O)/C(=C/c2cccc([N+](=O)[O-])c2)N1 | i | i | i | i | i | i | nt | nt | nt
CN(C)C(=O)c1ccc(Nc2nc(-c3cccs3)nc3ccccc23)cc1 | i | i | i | i | i | i | nt | nt | nt
Nn1c(SCC(=O)NCc2ccc3c(c2)OCO3)nnc1C(F)(F)F | i | i | nt | i | i | i | nt | nt | nt
Cc1ccc(S(=O)(=O)c2c(C)nn(C(C)(C)C)c2OC(=O)c2ccco2)cc1 | 47 | i | i | i | i | 64 | 32 | nt | 46
O=C(CCc1ccc(Oc2cc([N+](=O)[O-])cc([N+](=O)[O-])c2)cc1)NC1CCCC1 | i | i | i | i | i | i | nt | nt | nt
CCOC(=O)c1c(NC(=O)COc2ccccc2OCC)sc2c1CC(C)(C)NC2(C)C | i | i | i | i | i | i | nt | nt | nt
COc1ccc(OC)c(S(=O)(=O)NCC(=O)NC2CCCCCC2)c1 | i | i | nt | i | i | i | nt | nt | nt
CC(SCC(=O)O)c1nc2ccccc2[nH]1 (centres undefined) | i | i | i | i | i | i | nt | nt | nt
C=CCNC(=O)/C(C#N)=C/c1c(C)nn(-c2ccccc2)c1Cl | 71 | i | i | 67 | i | 72 | 76 | 65 | 72
COc1ccc(-c2nc(-c3cccs3)c(-c3cccs3)[nH]2)cc1O | 52 | nt | 61 | i | i | 74 | 34 | nt | 71
COc1ccccc1C/C(N)=N/OC(=O)COc1ccc2ccccc2c1 | 48 | i | i | 55 | i | 52 | 64 | 43 | 77
CCc1cccc(NC(=O)c2sc3nc4n(c(=O)c3c2C)CCC4)c1 | i | i | i | i | i | i | nt | nt | nt
COc1cc2c(cc1OC)C(NNC(=O)c1ccc(Br)o1)=NC(C)(C)C2 | i | i | i | i | i | i | nt | nt | nt
COc1ccc(N2C(=O)CC(Sc3ncn[nH]3)C2=O)c(OC)c1 (centres undefined) | i | i | i | i | i | i | nt | nt | nt
